# In PubChem BioAssay (NCI):
# Compounds without any hit were thinned out: in the full panel of roughly 79,000, 15% have a hit. A number with no mark means an inactive call. Active and inactive are the calls of the source. Rule as the data show it: active = growth inhibition above about 70%; inactive = the rest. Where a SMILES comes first, the peptide text is derived from it. [ ]: non-standard residue; d: D form. The star is where a group is joined. ξ: configuration not given here. ξD = NC(CC(=O)O)C(=O)O; Boc = CC(C)(C)OC(=O)*; Aib = CC(C)(N)C(=O)O; OBn = c1ccc(CO*)cc1
# Tests used:
# [1] = NCI Yeast Anticancer Drug Screen. Data for the rad50 strain (AID 155);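 also: 0% = growth of vehicle-only cultures of the same strain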; details: S. cerevisiae rad50 strain growth inhibition; at 50.0 µM; stronger effect = higher value
# In short: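 Growth of the mutant yeast was measured after compound exposure and referenced to vehicle-treated cultures.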
# [2] = NCI Yeast Anticancer Drug Screen. Data for the mec2-1 strain (AID 157); details: S. cerevisiae mec2-1 strain, at 50.0 µM, stronger effect = higher value
# In short: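 Each compound was tested on mec2-1 yeast, a strain altered in DNA damage repair or cell cycle control. Growth inhibition is reported relative to vehicle.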
# [3] = NCI Yeast Anticancer Drug Screen. Data for the sgs1 mgt1 strain (AID 161);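 also: 0% = growth of cultures given vehicle only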; details: S. cerevisiae sgs1 mgt1 strain, at 50.0 µM, stronger effect = higher value
# In short: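 Genetically altered yeast, compound exposure, growth inhibition relative to vehicle.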
# [4] = NCI Yeast Anticancer Drug Screen. Data for the cln2 rad14 strain (AID 165);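 also: 0% = growth equal to vehicle treated cultures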; details: S. cerevisiae cln2 rad14 strain, at 50.0 µM, stronger effect = higher value
# In short: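 Test compounds were added to cln2 rad14 yeast cultures; inhibition of growth was then determined by comparison with vehicle treatment.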
# [5] = NCI Yeast Anticancer Drug Screen. Data for the bub3 strain (AID 167); details: S. cerevisiae bub3 mutant strain, at 50.0 µM, stronger effect = higher value
# In short: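 Whole-cell yeast assay. The mutant strain was incubated with compounds, and growth inhibition was determined by comparison with vehicle-treated cells.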
# [6] = NCI Yeast Anticancer Drug Screen. Data for the mlh1 rad18 strain (AID 175); details: S. cerevisiae mlh1 rad18 strain growth inhibition; at 50.0 µM; stronger effect = higher value
# In short: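 Inhibition values reflect reduced growth of mutant yeast versus vehicle-treated controls following compound exposure; the mutations affect DNA damage repair.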
SMILES,growth inhibition [1],growth inhibition [2],growth inhibition [3],growth inhibition [4],growth inhibition [5],growth inhibition [6]
Cc1ccccc1C(=O)c1ccc2ccccc2c1,11.4%,26.2%,28.2%,9.35%,9.3%,25.4%
Cn1c(=O)c2c(nc(NN)n2C)n(C)c1=O,1.15%,-10.8%,-2.65%,-25%,10.9%,4.7%
O=C(/C=C/c1ccccn1)c1ccc(Cl)cc1,22.1%,10.7%,24.1%,16.9%,22.4%,13.1%
NC(=O)/C(=C\c1ccc(OCc2ccccc2)c(OCc2ccccc2)c1)NC(=O)c1ccccc1,41.2%,22.4%,44%,32.6%,-3.65%,17.7%
O=S1(=O)OCCOS(=O)(=O)C1S(=O)(=O)c1ccc2ccccc2c1,50.5%,-6.15%,9.3%,34.8%,1.4%,11.8%
O=[N+]([O-])c1ccn(O)c(=Nc2ccccc2)c1,1.7%,11.2%,5.45%,-32.5%,-14.9%,20.4%
CCCCNC(=O)/C(=C\c1ccccc1)NC(C)=O,50.1%,12.1%,0.85%,-8.45%,10.9%,-14.2%
O=C(CC(=O)c1ccc(-c2ccc(C(=O)CC(=O)c3ccccc3)cc2)cc1)c1ccccc1,-16.4%,-11%,-20.4%,-34.4%,-1.8%,-10.7%
c1cnc2ncncc2n1,-2.6%,32.4%,-8.55%,28.8%,14.4%,12.5%
CC1(C)C(N2CCOCC2)CS1(=O)=O (stereo unspecified),1.75%,-5.2%,-1.5%,-24.2%,-15.7%,3.25%
N#Cc1ccc(S(=O)(=O)c2ccc(C#N)cc2)cc1,1%,-17.6%,11.3%,24.4%,12%,-19.4%
COC1(C)CNCC(C)(C)NC(=O)C(C)(OC)CNCC(C)(C)NC1=O (stereo unspecified),-10.9%,2.1%,-20.7%,-17%,-32.5%,-19.6%
CC1(C)C(=O)C(C)(C)C(=O)C(C)(C)C1=O,2.45%,-15.7%,5.4%,16.9%,11.3%,-0.3%
COc1c(NC(=O)c2ccccc2Cl)cccc1[N+](=O)[O-],-1%,1.3%,13.8%,-6.75%,16.9%,20.2%
Clc1ccc(-c2ncc(-c3ccccc3)o2)cc1,20.8%,-13.7%,-6.75%,4.2%,33.6%,-9.9%
N#CC(=O)Nc1cccc(Cl)c1,-13.1%,-8.05%,-16.4%,-19.7%,-3.05%,-0.15%
Clc1cccc(-c2ncc(-c3ccccc3)o2)c1,8.7%,-3.8%,-0.6%,-29.2%,2.15%,19.1%
CCOC(=O)c1ccc(N=Nc2ccc(N(CCC#N)CCC#N)cc2C)cc1,-47.5%,-50.6%,-27.4%,-4.4%,-36.8%,-24.5%
Nc1cc(C(=O)O)c(O)c(Cl)c1O,31.3%,7.05%,12.3%,21.6%,4.5%,29.8%
CC(C)=C1C=C(C(C)(C)C)C(=O)C(C(C)(C)C)=C1,29.9%,-5.9%,-1.8%,17.4%,9.15%,28.4%
CC1=CC(=Nc2ccc(N(C)C)cc2)C(C)=CC1=O,-11.1%,-28.3%,-2.4%,-30.6%,5.4%,-4.35%

SMILES,growth inhibition [1],growth inhibition [2],growth inhibition [3],growth inhibition [4],growth inhibition [5],growth inhibition [6]
CC1OC2=N[C@@H]1C(=O)N[C@@H](C(C)C)C1=N[C@H](C(=O)N[C@@H](C(C)C)C3=N[C@H](C(=O)N[C@@H](C(C)C)C4=N[C@H](C(=O)N[C@H]2C(C)C)C(C)O4)C(C)O3)C(C)O1 (stereo partly specified),6.9%,3.55%,3.55%,19.1%,14.8%,9.55%
NC(=O)C1C[C@@H](O)CN1C(=O)c1ccc2c(c1)OCO2 (stereo partly specified),-11.6%,-9.8%,-24.6%,6.5%,3.05%,1.25%
Cc1cccc(S(=O)(=O)c2ccccc2)c1,22.9%,34.1%,-15.7%,13.1%,4.35%,18.6%
Clc1ccc2nc[nH]c2c1,10.1%,10.1%,4.5%,0.7%,5.9%,18.2%
COc1cc(COC(=O)c2ccc(CSc3ccc(Cl)cc3)o2)cc(OC)c1OC,-19.4%,-33%,-0.75%,-8.4%,-13.9%,-10.8%
CN1N=CSC12C(=O)N(c1ccc(Cl)cc1)C(=O)N2c1ccc(Cl)cc1 (stereo unspecified),18.1%,3.6%,11.2%,30.4%,51%,11.9%
Clc1ccc(C2NC(c3ccc(Cl)cc3)NC(c3ccc(Cl)cc3)N2)cc1 (stereo unspecified),28.4%,14%,35.5%,-5.4%,8.75%,-2%
Cc1ccc(Cl)cc1NC(=O)Oc1ccccc1C(=O)OCc1ccccc1,-31.9%,-1.55%,18.5%,-37.3%,20.2%,19.9%
CC(O)CN=Cc1ccccc1 (stereo unspecified),-16.6%,21.9%,-11.2%,-41.4%,-11.5%,-18.8%
O=C1OC(=O)C2=C1CCC2,-5%,-14.1%,-20.4%,13.3%,3.85%,-12.4%
CCOC(=O)c1c(C#N)c2cnn(-c3ccccc3)c2n2cccc12,14.1%,9.8%,-2.25%,-64.2%,-8.25%,36.1%
COC(=O)c1cccc2c1Cc1cc(N)ccc1-2,-7.9%,-16.8%,-19.6%,-21.4%,9.7%,-12.2%
CCNc1nnc(-c2nsc3ccccc23)s1,-12.7%,-36.1%,-10.1%,-11.5%,-27.5%,-18.9%
O=C1Nc2ccccc2C12OCCS2 (stereo unspecified),-4.1%,25.2%,17.2%,-7.4%,5.25%,7.25%
Cc1ccc(C(=O)N/N=C/c2ccc3ccccc3c2)cc1,-1%,-13.2%,-5.25%,-13.8%,33.4%,-5.3%
CC(C)(C)OC(=O)NC(CC(=O)OCc1ccccc1)C(=O)NC(C)(C)C(N)=O (stereo unspecified) (Boc-[ξD](OBn)-[Aib]-NH2),5.25%,11.8%,2%,26.6%,23.4%,-19.8%
COc1ccc(N2CCN(CC(O)COc3ccc(Cl)cc3)CC2)cc1 (stereo unspecified),70.8% (active),18.9%,75% (active),14.9%,13.8%,28.5%
O=C(O)/C=C/C(=O)N(c1ccccc1)N(C(=O)/C=C/C(=O)O)c1ccccc1,5.9%,-9.05%,5.15%,5.65%,5.55%,17.5%
O=c1[nH]nc(S(=O)(=O)NC2CCCCC2)c(=O)[nH]1,12.6%,-13.1%,-7.3%,-20.9%,2.65%,5.6%
CCOC(=O)C1OC1(C)CC (stereo unspecified),4.1%,1%,10.3%,-5.85%,-5.25%,-21.4%
